# Assay results from PubChem BioAssay AID504339 (National Center for Advancing Translational Sciences (NCATS), 2011).
# Where “and” joins values, the source holds several entries; their conditions need not be identical. Equal entries are not always repeated. Screen size: about 390,000 compounds; about 17,000 (4.4%) were called active. Another 8% or so got no clear call; they are omitted. Calls come from the whole dose curve; as a rule, active = well fitted inhibition curve with a large enough effect; inconclusive = small, poorly fitted or top-dose-only effect; inactive = no such curve, though single readings can be large or run the other way. The entries come from a sample that favours actives as a whole. More than one record can exist for a structure, and the calls need not agree.
# Molecular target: Lysine-specific demethylase 4A (Homo sapiens) (UniProt O75164)
# Assay: qHTS Assay for Inhibitors of JMJD2A-Tudor Domain; note: nearly all actives have a fitted effect of over 50% in size
# Settings: AlphaScreen JMJD2A-Tudor / H3K4me3 peptide binding; series mostly up to 114 µM; activity change, negative = inhibition: at the top concentration
# % is set by controls: 0 for no effect and ±100 for the full control effect; potency is the fitted concentration of half-maximal effect.
# Lysine-specific demethylase 4A (Homo sapiens), sequence (O75164 whole entry, looked up, the tested form may be a part): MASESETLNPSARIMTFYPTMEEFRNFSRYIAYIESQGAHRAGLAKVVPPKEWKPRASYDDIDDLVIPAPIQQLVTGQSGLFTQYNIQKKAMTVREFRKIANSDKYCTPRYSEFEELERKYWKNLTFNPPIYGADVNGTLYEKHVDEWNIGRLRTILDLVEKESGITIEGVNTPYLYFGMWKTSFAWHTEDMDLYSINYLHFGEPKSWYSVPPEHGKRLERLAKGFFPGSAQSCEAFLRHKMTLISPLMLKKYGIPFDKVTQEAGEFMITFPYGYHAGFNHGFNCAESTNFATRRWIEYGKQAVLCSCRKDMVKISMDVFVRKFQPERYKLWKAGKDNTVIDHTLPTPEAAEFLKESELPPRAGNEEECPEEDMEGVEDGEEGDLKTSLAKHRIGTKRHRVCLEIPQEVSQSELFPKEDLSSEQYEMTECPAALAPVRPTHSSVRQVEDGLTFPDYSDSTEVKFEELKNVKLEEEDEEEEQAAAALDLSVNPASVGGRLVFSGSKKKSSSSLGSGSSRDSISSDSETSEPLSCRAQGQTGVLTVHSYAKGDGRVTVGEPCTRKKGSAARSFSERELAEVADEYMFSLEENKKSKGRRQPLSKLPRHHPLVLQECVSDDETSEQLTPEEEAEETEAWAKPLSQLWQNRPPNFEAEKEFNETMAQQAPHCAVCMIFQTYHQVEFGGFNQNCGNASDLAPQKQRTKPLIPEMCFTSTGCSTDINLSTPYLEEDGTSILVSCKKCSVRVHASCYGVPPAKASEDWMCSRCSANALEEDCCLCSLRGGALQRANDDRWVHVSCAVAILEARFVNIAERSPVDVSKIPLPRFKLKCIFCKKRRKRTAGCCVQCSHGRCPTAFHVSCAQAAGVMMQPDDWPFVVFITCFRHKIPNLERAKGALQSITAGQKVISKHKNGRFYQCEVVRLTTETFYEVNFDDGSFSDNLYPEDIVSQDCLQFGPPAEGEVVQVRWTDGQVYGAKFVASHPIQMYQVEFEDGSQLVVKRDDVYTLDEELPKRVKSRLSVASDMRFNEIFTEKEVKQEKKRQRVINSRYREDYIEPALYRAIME
Structure (SMILES),"activity change, negative = inhibition",Potency
COc1ccccc1CNCc1ccc(C(=O)O)s1,-5.03% (inactive),
O=C(CNC(=O)c1ccc(Cl)c(C(F)(F)F)c1)OC(C(=O)Nc1cc(C(F)(F)F)ccc1Cl)c1ccccc1 (centres undefined),-21.2% (inactive),
COc1cc(/C=N/O)cc(Br)c1OS(=O)(=O)c1ccc(C)cc1,-17.4% (inactive),
O=C(CN1CCSCC1)N/N=C/c1ccc(F)cc1F,,10 µM (active)
CCOc1ccc(S(=O)(=O)c2cn(Cc3ccccc3)c3ccc(OCC)cc3c2=O)cc1,-4.3% (inactive),
CC(O)CN(Cc1ccc(Cl)cc1)CC(C)O (centres undefined),,8.91 µM (active)
Cc1cccc(NC(=O)Cn2cc(S(=O)(=O)Cc3ccccc3Cl)c3ccccc32)c1,-14.9% (inactive),
Cc1cccc(-c2nc(SCc3ccc(Br)cc3)n3[nH]c(=O)cc3n2)c1,-14% (inactive),
CCN(CC)S(=O)(=O)c1cccc(-c2n[nH]c(=S)n2/N=C/c2ccc(C(=O)OC)cc2)c1,,10 µM (active)
C/C(=N/NC(=O)CCc1ccccc1)c1ccco1,1.37% (inactive),
CCc1ccc(OCCCn2c(CCCNC(=O)C3CCCCC3)nc3ccccc32)cc1,-13.1% [at 57.1 µM] (inactive),
Cc1ccc(C)c(N2CCN(C(=O)Cn3nc(C)c4sc5ccccc5c4c3=O)CC2)c1,,12.6 µM (active)
COCCCNC(NC(=O)c1ccc(C)cc1)C(Cl)(Cl)Cl (centres undefined),0% (inactive),
CCOC(=O)C1Sc2[nH]c(=O)sc2C(c2ccc(Cl)cc2)C1C(=O)OCC (centres undefined),,50.1 µM (active)
CCOC(=O)c1ccc(NC(=O)CC2C(=O)N(c3cccc(OC)c3)C(=O)N2C2CCCCC2)cc1 (centres undefined),-16.6% (inactive),
CCn1c(=S)[nH]c2cc(S(=O)(=O)N3CCOCC3)ccc21,,17.8 µM (active)
Cn1c(-c2sc3cc(C(F)(F)F)cnc3c2-c2ccccc2)n[nH]c1=S,-31.9% (inactive),
Cc1cccc(NC(=O)CSc2nc3c([nH]c4ccccc43)c(=O)n2-c2cc(C)cc(C)c2)c1,-2.26% (inactive),
O=S(=O)(c1ccc2c(c1)OCCCO2)N1CCN(S(=O)(=O)c2c(F)cccc2F)CC1,-14.4% (inactive),
COC(=O)CC1=NN(c2ccccc2)C(=O)C1,-19.2% (inactive),

Structure (SMILES),"activity change, negative = inhibition",Potency
Cc1ccc(-c2nn(CCC(=O)Nc3ccc(Cl)c(Cl)c3)c(=O)c3ccccc23)cc1,-14.6% (inactive),
CCN(C(=O)Cn1c(=O)nc(-c2ccccc2)c2cc(Cl)ccc21)c1cccc(C)c1,-7.95% (inactive),
C#CCOCCOCCOCCNc1nc(N2CCN(C(=O)CCCCCCCCCCNC(=O)Cn3cc(CCCCCN)nn3)CC2)nc(N2CCN(C(=O)CCCCCCCCCCNC(=O)[C@H](CO)n3cc(CCCSC)nn3)CC2)n1,,79.4 µM (active)
COC(=O)c1cnc(Nc2cc(C)ccc2OC)c2ccccc12,61.9% (inactive),
CC(=O)O[C@H]1c2ccccc2-c2ccccc2[C@@H]1OC(C)=O,11% (inactive),
Cc1cccc(NC(=O)CSc2nc3c(oc4ccccc43)c(=O)n2-c2ccc(F)cc2)c1,-0.727% (inactive),
COC(=O)c1ccc(/C=N/N2C(C)CCCC2C)cc1 (centres undefined),,63.1 µM (active)
Cc1cc(C)cc(NC(=O)CCCc2nc(-c3ccccc3Cl)no2)c1,-3.97% (inactive),
COc1cccc(CNC(=O)C(NS(=O)(=O)c2ccc3nc(C)sc3c2)C(C)C)c1 (centres undefined),2.32% (inactive),
Cc1ccc(SCC(=O)Nc2ccc3oc(-c4ccccc4C)nc3c2)cc1,13.9% (inactive),
COc1ccc(N2C(=O)CSC23C(=O)N(Cc2cccc(F)c2)c2ccccc23)cc1Cl (centres undefined),-12.4% (inactive),
O=S(=O)(c1ccc(Br)cc1)c1nnn2c1nc(NC1CCCCCC1)c1sccc12,-9.52% (inactive),
Cn1cc(S(=O)(=O)N2CCCCCC2)cc1C(=O)N1CCN(c2ccc(F)cc2)CC1,-32.9% (inactive),
CCCSc1ncccc1C(=O)O,-11% (inactive),
O=C(Nc1cccc(Cl)c1)c1csnn1,-22.8% (inactive),
O=c1nc2s/c(=C\c3ccco3)c(=O)n2nc1Cc1ccccc1,,50.1 µM (active)
CC(C)c1ccc2oc(-c3cc(NC(=O)c4cccs4)ccc3Cl)nc2c1,-2.99% (inactive),
CCOc1ccc(CNC(=O)CCc2c(C)nn(-c3ccc(N4CCCCC4)nn3)c2C)cc1,-24% (inactive),
Cc1cnc(NC(=O)Cn2cnc3c2c(=O)n(C)c(=O)n3C)s1,3.52% (inactive),
CCC(C)Nc1oc(-c2ccc(COc3ccc(Cl)cc3)o2)nc1C#N (centres undefined),-23.2% (inactive),

Structure (SMILES),"activity change, negative = inhibition",Potency
O=S(=O)(NCCc1ccccc1)c1ccccc1,-11.6% (inactive),
Cc1ccc2nc(COc3ccc(NC(=O)COc4ccccc4F)cc3)cc(=O)n2c1,-2.6% (inactive),
Cc1cccc(-n2c(N)c(C(=O)N3CCN(C)CC3)sc2=S)c1,,79.4 µM (active)
CCCCCn1c(=O)[nH]c2cc(C(=O)Nc3ccc(F)cc3)ccc2c1=O,-2.39% (inactive),
CO/N=C(\C(=O)N[C@@H]1C(=O)N2C(C(=O)O)=C(COC(C)=O)CS[C@H]12)c1csc(N)n1 (stereo in doubt),,inactive and 79.4 µM (active) and 56.2 µM (active)
CCC(c1nnnn1C1CCCC1)N1CCN(C(=O)c2ccco2)CC1 (centres undefined),-20.8% (inactive),
COc1ccc(OC)c(NC(=O)CSC2=Nc3ccccc3C3=NC(CC(=O)NCCc4ccccc4)C(=O)N23)c1 (centres undefined),-23.7% (inactive),
CC(C)Oc1ccc(CCc2nnc(SCC(=O)O)n2-c2ccccc2)cc1,-11.2% (inactive),
CCc1ccc(CNC(=O)c2cc3c(=O)n(CC)c4ccccc4c3s2)cc1,-7.41% (inactive),
COc1ccc(C(=O)c2oc3ccccc3c2NC(=O)COc2cccc(C)c2)cc1,-1.6% (inactive),
COc1ccccc1CNc1nc2ccc(Cl)cc2n2cnnc12,0.336% (inactive),
COc1ccc(C2Nc3ccccc3C(=O)N2Cc2ccco2)cc1COc1cccc(NC(C)=O)c1 (centres undefined),,50.1 µM (active)
CC(=O)NNc1cc(=O)c2c(=O)n(C)c(=O)n(C)c2[nH]1,,10 µM (active)
CCN(CC)CCN(C(=O)c1cccc([N+](=O)[O-])c1)c1nc2ccc(OC)cc2s1,-7.53% (inactive),
CCOc1ccc(C2CC(=O)c3c([nH]c(C(=O)OCc4ccccc4)c3C)C2)cc1 (centres undefined),-34.6% (inactive),
O=C(CSc1nnc(CNC(=O)c2ccccc2)n1-c1ccc(F)cc1)Nc1ccccc1F,-0.673% (inactive),
CCN1CCN(CCCCOc2ccccc2F)CC1,,0.794 µM (active)
COc1cc(CNCCSc2nnnn2C)ccc1OCc1c(F)cccc1Cl,-14.2% (inactive),
CCn1c(SCC(=O)c2ccc(Cl)s2)nnc1-c1cccs1,-16.4% (inactive),
